Laboratory results taken from PubChem BioAssay.
A number with no mark means an inactive call. No rule for the calls is given here.

Target: Pantothenate synthetase (Mycobacterium tuberculosis (strain ATCC 25618 / H37Rv)) (UniProt P9WIL5)
Assay: Recombinant Mtb pantothenate synthetase (PanC) inhibitors, coupled enzyme, confirmatory (AID 375);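 also: 0% = full reaction with vehicle and 100% = no enzyme background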
Conditions: coupled enzyme assay; at 10 µM, stronger effect = higher value

Sequence of Pantothenate synthetase (Mycobacterium tuberculosis (strain ATCC 25618 / H37Rv)) (P9WIL5 whole entry, looked up): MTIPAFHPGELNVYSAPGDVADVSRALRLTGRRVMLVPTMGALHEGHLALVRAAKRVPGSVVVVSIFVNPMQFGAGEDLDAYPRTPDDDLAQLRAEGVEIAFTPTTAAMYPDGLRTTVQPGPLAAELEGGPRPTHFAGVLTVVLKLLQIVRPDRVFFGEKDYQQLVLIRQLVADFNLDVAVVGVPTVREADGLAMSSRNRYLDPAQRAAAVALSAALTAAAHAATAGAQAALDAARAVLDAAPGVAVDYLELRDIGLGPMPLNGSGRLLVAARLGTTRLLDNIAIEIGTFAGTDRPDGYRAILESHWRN

**Q.** For `Cc1ccc(S(=O)(=O)NCC(=O)OCC(=O)Nc2ncc(Cl)cc2Cl)cc1`, which inhibition is on record?
**A.** 0%

**Q.** Which inhibition does the source give for `CC(=O)N1CCN(C(=O)COc2ccc(Br)cc2)CC1` here?
**A.** 0%

**Q.** How did the inhibition turn out when `COc1cc(C)c(-c2cc(C(=O)O)c(C)o2)cc1C(C)C` was run?
**A.** 0%

**Q.** How did the inhibition turn out when `Cc1ccc(-c2nnc(SCC(=O)N3CC(C)CC(C)C3)o2)cc1C` (stereo not given) was run?
**A.** 0%

**Q.** With `O=C(CN(C(=O)CCNC(=O)c1ccco1)c1ccccc1)NC1CCCC1` as the compound, how does the inhibition read?
**A.** 2%

**Q.** Which inhibition does the source give for `CCCCC(CC)C(=O)Nc1ccccc1C#N` (stereo not given) here?
**A.** 0%

**Q.** `O=c1c2ccccc2nc(SCc2nnc(-c3ccccc3Br)o2)n1-c1ccccc1` was tested. Which inhibition did it give?
**A.** 0%

**Q.** Which inhibition does the source give for `O=c1c2ccccc2[nH]c(=S)n1CCN1CCC(=C(c2ccc(F)cc2)c2ccc(F)cc2)CC1` here?
**A.** 4%

**Q.** How did the inhibition turn out when `Cc1ccc(NC(=O)CNc2cccc(C)c2C)c(C)c1` was run?
**A.** 0%

**Q.** `Cc1ccccc1OCC(O)CN` (stereo not given) was tested. Which inhibition did it give?
**A.** 0%

**Q.** With `CC(CN1CCCCC1)OC(=O)c1ccc(Cl)cc1Cl` (stereo not given) as the compound, how does the inhibition read?
**A.** 0%

**Q.** `C1CCC2=NCCCN2CC1` was tested. Which inhibition did it give?
**A.** 7%

**Q.** How did the inhibition turn out when `CCOc1cc(NC(=O)c2ccco2)c(OCC)cc1NC(=O)Cc1cccc(OC)c1` was run?
**A.** 8%

**Q.** With `Cc1nn(C(=O)c2ccoc2C)c(N)c1-c1ccccc1` as the compound, how does the inhibition read?
**A.** 2%

**Q.** With `CC(C)(C)n1nnnc1CN(Cc1ccco1)Cc1cc2cc3c(cc2[nH]c1=O)OCO3` as the compound, how does the inhibition read?
**A.** 0%

**Q.** `CN(C)C(=O)N1CCC(C(=O)NC2CCCCCCC2)CC1` was tested. Which inhibition did it give?
**A.** 0%

**Q.** With `COc1cc(OC)nc(NC(=O)CSc2nc3ccccc3o2)n1` as the compound, how does the inhibition read?
**A.** 11%

**Q.** Which inhibition does the source give for `Cc1cc(C)cc(N2CCCn3c2nc2c3c(=O)n(CCN3CCOCC3)c(=O)n2C)c1` here?
**A.** 7%

**Q.** How did the inhibition turn out when `O=C(Cn1cnc2ccccc2c1=O)NCCC(=O)N1CCN(c2ccccc2)CC1` was run?
**A.** 0%

**Q.** With `COc1cccc(C2C(C(N)=O)=C(C)Nc3nc(-c4ccccc4Cl)nn32)c1` (stereo not given) as the compound, how does the inhibition read?
**A.** 0%

**Q.** Which inhibition does the source give for `COc1ccc(OC)c(S(=O)(=O)N2CCC(C(=O)NCC3CCCO3)CC2)c1` (stereo not given) here?
**A.** 7%

**Q.** `O=S(=O)(NCc1ccc(Cl)cc1)c1cnc[nH]1` was tested. Which inhibition did it give?
**A.** 0%

**Q.** With `CCOC(=O)c1sc(NC(=O)CSc2nnc(-c3ccco3)n2CC)c(C(=O)OCC)c1C` as the compound, how does the inhibition read?
**A.** 0%

**Q.** Which inhibition does the source give for `CCC(=O)/C=C1\Sc2ccc(OC)cc2N1CCO` here?
**A.** 3%

**Q.** `COCCCN1C(=O)C(=O)/C(=C(/O)c2ccc(OC)cc2)C1c1ccc(O)c(OC)c1` (stereo not given) was tested. Which inhibition did it give?
**A.** 0%

**Q.** Which inhibition does the source give for `CC1(C)CC(=O)C=C(Nc2ccc(F)cc2)C1` here?
**A.** 0%

**Q.** How did the inhibition turn out when `COc1ccc(NC(=O)N(C2CCCCC2)C2CCN(C(C)C)CC2)c(OC)c1` was run?
**A.** 0%

**Q.** How did the inhibition turn out when `COc1ccc(CCn2c(=N)c(C#N)cc3c(=O)n4ccccc4nc32)cc1` was run?
**A.** 0%

**Q.** For `Clc1ccc(-c2nnc3sc(-c4ccc(Br)o4)nn23)cc1`, which inhibition is on record?
**A.** 0%

**Q.** How did the inhibition turn out when `O=C1N(c2ccccc2)C2CS(=O)(=O)CC2N1c1ccc(Br)cc1` (stereo not given) was run?
**A.** 0%

**Q.** Which inhibition does the source give for `Cc1cc(C2C(C#N)=C(N)SC(N)=C2C#N)c(C)s1` here?
**A.** 0%

**Q.** Which inhibition does the source give for `CCOC(=O)N1CCN(C(=O)CN(C)S(=O)(=O)c2ccc(OC)c(OC)c2)CC1` here?
**A.** 0%

**Q.** Which inhibition does the source give for `Cc1ccc(N2C(=O)c3ccccc3C2Nc2cccnc2)nc1` (stereo not given) here?
**A.** 1%

**Q.** `COCCNC(=O)NC(=O)COC(=O)Cc1ccc2c(c1)OCCO2` was tested. Which inhibition did it give?
**A.** 4%

**Q.** With `CCc1nc(N)c(C#N)c(-c2ccc(OC)c(OC)c2)c1C` as the compound, how does the inhibition read?
**A.** 2%

**Q.** Which inhibition does the source give for `O=C1c2ccccc2C(Nc2ccc3c(c2)OCCO3)N1Cc1ccc2c(c1)OCO2` (stereo not given) here?
**A.** 1%

**Q.** For `O=C1CS/C(=N\C(=O)N2c3ccccc3Sc3ccccc32)N1`, which inhibition is on record?
**A.** 0%

**Q.** With `CC(=O)N1CCN=C1SCc1c(F)cccc1Cl` as the compound, how does the inhibition read?
**A.** 2%

**Q.** With `COc1ccc(C)cc1S(=O)(=O)N1CCN(Cc2ccccc2)CC1` as the compound, how does the inhibition read?
**A.** 11%

**Q.** `O=C(Cn1c(=O)oc2ccccc21)Nc1ccc(S(=O)(=O)N2CCCCC2)cc1` was tested. Which inhibition did it give?
**A.** 0%
